# Compounds without any hit were thinned out: in the full panel of roughly 83,000, 20% have a hit.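 Each cell line was grown in a 96-well plate and treated with one concentration of compound for 48 hours. Values below 10 were considered active.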 A number with no mark means an inactive call. Activity calls are given as the source filed them.
# Key:
# Assay in all cases: NCI-60 one-dose screen, 48 h (100 = growth as untreated, 0 = no growth, -100 = all killed)
# Settings in all cases: 10 µM unless noted
# [1] = tested on: NCI-H23 lung
# [2] = tested on: NCI-H322M lung
# [3] = tested on: HOP-62 NSCLC
# [4] = tested on: NCI-H460 lung
# [5] = tested on: NCI-H522 lung
# [6] = tested on: A549/ATCC NSCLC
# [7] = tested on: 786-0 renal
# [8] = tested on: COLO 205 colon
# [9] = tested on: DU-145 prostate
# [10] = tested on: K-562 leukemia
# [11] = tested on: MALME-3M melanoma
# [12] = tested on: MDA-MB-231 breast
# [13] = tested on: RXF 393 renal
# [14] = tested on: SF-268 CNS
# [15] = tested on: SF-295 CNS
# [16] = tested on: SF-539 CNS
# [17] = tested on: UACC-257 melanoma
# [18] = tested on: M14 melanoma
SMILES,growth [1],growth [2],growth [3],growth [4],growth [5],growth [6],growth [7],growth [8],growth [9],growth [10],growth [11],growth [12],growth [13],growth [14],growth [15],growth [16],growth [17],growth [18]
C[C@@H]1CC2C3CCC4=CC(=O)C=C[C@]4(C)[C@@]3(Cl)[C@@H](O)C[C@]2(C)[C@@]1(OC(=O)c1ccco1)C(=O)CCl (stereo not given in full),66.5%,74.3%,94.4%,62.1%,73.9%,33.6%,80.5%,111%,79%,56.7%,87.7%,72.2%,77.7%,53.7%,64.4%,53%,96.4%,82%
Cc1ccncc1NC=O,101%,102%,109%,106%,99.1%,102%,103%,110%,113%,107%,105%,110%,111%,104%,104%,102%,106%,96.4%
NC(=O)N/N=C\c1ccc([N+](=O)[O-])o1,99.6%,117%,96.7%,–,95.8%,97.1%,107%,117%,105%,101%,73%,122%,123%,102%,97.7%,102%,91.9%,112%
Cc1ccc(C(CN(C)C)C(=O)c2ccccc2)cc1 (stereo not given),71.5%,101%,101%,71.7%,-66.4% (active),81.7%,-20.7% (active),43.5%,34.7%,-26.8% (active),79.8%,25.4%,43.6%,25.9%,85.6%,57.6%,49.1%,31.6%
COc1ccc(C(=O)O)cc1.[Ag],103%,102%,113%,87.1%,11.8%,93.4%,107%,61.8%,106%,-27.4% (active),-51.3% (active),103%,100%,97%,114%,94.9%,94.9%,106%
NC(N)=NC1CCCCC1,101%,102%,108%,113%,85.8%,94.1%,98.1%,118%,22.3%,93.5%,101%,117%,97.3%,-15.8% (active),120%,105%,90.6%,103%
CCOC(=O)c1ccc2c(c1)nc(-c1ccc(Cl)cc1)n2-c1cc(C(C)(C)C)[nH]n1,44.5%,64.1%,39.3%,23.1%,26.1%,39.9%,14.1%,34.7%,53.4%,–,33.5%,54.1%,21.4%,44.8%,16.9%,11.3%,73.2%,9.36% (active)
CCSc1cnnc2ccccc12,101%,118%,104%,118%,97.8%,108%,109%,111%,113%,85.7%,124%,103%,123%,102%,117%,106%,113%,105%
Cc1[nH]c2ccccc2c1C1=CC(=O)C=CC1=O,92.8%,120%,94.7%,111%,-24.4% (active),93.2%,84.3%,55.7%,103%,33.4%,123%,87.7%,115%,83.7%,127%,79.1%,91.6%,79.4%

# Source: PubChem BioAssay (NCI)
